# From PubChem BioAssay AID1868 (National Center for Advancing Translational Sciences (NCATS), 2009)
# Screen size: about 270,000 compounds; about 20 (0.007%) were called active. The call rests on the fitted dose curve; in most records, active means well fitted inhibition curve with a large enough effect; inconclusive means small, poorly fitted or top-dose-only effect, or effect the other way; inactive means flat fitted curve, though single readings scatter. Not all results are given here.
# Molecular target: Galactokinase (Homo sapiens) (UniProt P51570)
# Experiment: qHTS Assay for Inhibitors of Human Galactokinase (GALK)
# Conditions: Purified GALK, Kinase-Glo residual ATP luminescence; series mostly up to 57.5 µM
# From the text: NIH Molecular Libraries Probe Production Centers Network [MLPCN] NIH Chemical Genomics Center [NCGC] MLPCN Grant: R03 MH085689-01 Assay Submitter (PI): Kent Lai (University of Utah School of Medicine, 50 N Mario Capecchi Drive, Salt Lake City, UT 84132) NCGC Assay Overview: Inherited deficiency of galactose-1-phosphate uridyltransferase (GALT) can result in a potentially lethal disorder called Classic Galactosemia (OMIM 230400). Several lines of evidence indicate that an elevated level of galactose-1-phosphate (gal-1-p), the product of galactokinase (GALK), is a major, if not sole, pathogenic mechanism in patients with classic galactosemia. Therefore, finding inhibitors of GALK is a potential novel therapy for this inherent metabolic disease and is the long term goal of this project. GALK (provided by the assay submitter) was assayed using ATP and D-(+)-Galactose (Sigma-Aldrich cat# G0750) as substrates. Promega Kinase-Glo Plus (cat# V3774) technology was used to detect the residual ATP following kinetic reaction. Briefly, the Kinase-Glo Plus contains Ultra-Glo [2] luciferase and D-luciferin which generates a bioluminescence signal from the remaining ATP.
# NCGC Assay Protocol Summary: Three uL/well of ATP-buffer solution (35 uM ATP, 20mM HEPES pH8.0, 5 mM MgCl2, 60 mM NaCl, 1 mM DTT, 0.01% BSA final concentration) was dispensed into 1536-well, assay plates (Greiner, solid white medium-binding plates) with Aurora Discovery BioRAPTR Flying Reagent Dispenser (FRD; Beckton-Dickenson). Compound solution (23 nL) was transferred to the assay plate using the Kalypsys 1536-pin tool. One uL/well GALK-galactose solution (5 nM GALK, 100 uM galactose, 20 mM HEPES pH8.0, 5 mM MgCl2, 60 mM NaCl, 1 mM DTT, 0.01% BSA final concentration) was then added using the FRD yielding a total kinase reaction volume of 4 uL/ well. After 1 hour of room temperature incubation, 4 uL Kinase-Glo Plus reagent was added for a final assay volume of 8 uL/ well. Luminescence was detected with the ViewLux plate reader (Perkin Elmer, Waltham, MA) after 10 min incubation using a 1 sec exposure time and 2x binning.
# Sequence of Galactokinase (Homo sapiens) (P51570 whole entry, looked up): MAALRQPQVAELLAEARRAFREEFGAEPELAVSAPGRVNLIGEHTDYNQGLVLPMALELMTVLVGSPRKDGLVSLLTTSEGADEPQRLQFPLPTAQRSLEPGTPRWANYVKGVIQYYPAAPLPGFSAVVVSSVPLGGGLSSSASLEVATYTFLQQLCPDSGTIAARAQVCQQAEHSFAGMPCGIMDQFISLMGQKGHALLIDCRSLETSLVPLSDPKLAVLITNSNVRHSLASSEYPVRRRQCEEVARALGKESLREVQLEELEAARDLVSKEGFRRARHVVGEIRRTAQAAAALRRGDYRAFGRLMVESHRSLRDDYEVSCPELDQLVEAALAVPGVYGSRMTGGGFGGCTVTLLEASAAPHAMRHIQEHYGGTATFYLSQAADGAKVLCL
row,Structure (SMILES),outcome
1,Cc1cccc(Nc2nc(-c3ccccc3)cs2)n1,inactive
2,COc1ccc(/C=C(\C#N)c2c[nH]c3ccccc23)cc1,inactive
3,COc1ccc(CCc2nc(-c3cccs3)no2)cc1,inactive
4,O=C(Nc1ncc([N+](=O)[O-])s1)C1COc2ccccc2O1 (centres undefined),inactive
5,COCCN1C(=O)N(c2ccc(Cl)cc2)C(=O)C1CC(=O)Nc1cc(OC)cc(OC)c1 (centres undefined),inactive
6,Cc1c(C)n(Cc2ccc(Cl)cc2)c2ccc(C(=O)NCCCN3CCOCC3)cc12,inactive
7,Cc1cccc2sc(N(CCCN(C)C)C(=O)CCS(=O)(=O)c3ccccc3)nc12,inactive
8,O=C(c1ccco1)N1CCN(C(=O)c2cc(-c3ccccc3F)no2)CC1,inactive
9,CCOC(=O)c1csc(CCNC(=O)c2oc3c(Cl)cc(C)cc3c2C)n1,inactive
10,COc1ccc(NC(=O)C/C(C)=N/NC(=O)c2cnccn2)cc1Cl,inactive
11,COc1ccc(/C=N/Nc2ccccc2C(=O)O)cc1,inactive
12,Cc1ccc(CNC(=O)C(=O)c2cn(CC(=O)N3CCOCC3)c3ccccc23)cc1,inactive
13,COc1ccc(C)cc1N(CC(=O)N1CCCC1)S(=O)(=O)c1ccccc1,inactive
14,CC(c1ccccn1)N(C)C(=O)c1ccc2nc(Cc3cccc(Cl)c3)oc2c1 (centres undefined),inactive
15,COc1ccc(OC)c(/C(C)=N\NC(=O)c2cc3cc(Cl)ccc3n2C)c1,inactive
16,O=C(O)c1ccccc1NC(=O)c1ccccc1-c1ccccc1C(=O)O,inactive
17,CCS(=O)(=O)Nc1ccc(C(=O)NCCSc2ccccc2)cc1,inactive
18,O=C(NCCc1ccc(Cl)cc1)c1cccc(N2CCCC2=O)c1,inactive
19,Cc1cc(=O)n2nc(N3CCCC(C(=O)NCc4ccc(Cl)cc4)C3)sc2n1 (centres undefined),inactive
20,Cc1ccc(C)c(S(=O)(=O)N2CCCOC2CNC(=O)C(=O)NC2CCCCC2)c1 (centres undefined),inactive
21,COc1ccc(C(=O)CCc2ccccc2O)c(OC)c1,inactive
22,O=C(/C=C/c1ccco1)NC(=S)N1CCCCC1,inactive

row,Structure (SMILES),outcome
1,CN(Cc1cnccn1)C(=O)c1cc(COc2cccc(C(F)(F)F)c2)on1,inactive
2,O=C(N/N=C/c1c[nH]c2ccccc12)c1ccccc1O,inactive
3,Oc1ccccc1C1=NN(c2ccccc2)C(c2ccccc2)C1 (centres undefined),inactive
4,CCCN1CCn2c3c(c4cc(Br)ccc42)CCCC31 (centres undefined),inactive
5,COC(=O)c1cc(NS(=O)(=O)c2ccc3c(c2)c(=O)n(C)c(=O)n3C)cc(C(=O)OC)c1,inactive
6,CC(=O)c1ccc(S(=O)(=O)NCc2nnnn2-c2ccccc2)cc1,inactive
7,COc1cccc2[nH]c(C(=O)NCCc3ccccc3)cc12,inactive
8,Cc1cccnc1CC(C)NC(=O)c1cc(COc2cncc(Cl)c2)on1 (centres undefined),inactive
9,COc1ccc(N2CCN(C(=O)c3cccs3)CC2)cc1,inactive
10,Cc1onc(C(=O)Nc2ccc3c(c2)OCO3)c1[N+](=O)[O-],inactive
11,C/C(=N\Nc1nncc2ccccc12)c1ccc(Cl)c([N+](=O)[O-])c1,inactive
12,CC(=O)c1ccc(NC(=O)CCNS(=O)(=O)c2cc(Br)cnc2N)cc1,inactive
13,COc1ccccc1CCNC(=O)c1c(C)nn(CC(C)C)c1Cl,inactive
14,Cn1c(NC(=O)c2ccccc2)nc2ccccc21,inactive
15,C=CCNC(=S)/N=c1/ccccn1Cc1ccccc1,inactive
16,CCCCc1nc2cc(C(=O)N3CCCCC3CCO)ccc2o1 (centres undefined),inactive
17,COc1cccc(OCc2cc(C(=O)N3CCN(C(=O)c4ccco4)CC3)no2)c1,inactive
18,CCOc1ccc(C2C(C#N)=C(N)N(N(C)C)C3=C2C(=O)CCC3)cc1 (centres undefined),inactive
19,CC(=O)c1cccc(NC(=O)CN2C(=O)c3cccnc3Oc3ccc(Cl)cc32)c1,inactive
20,O=C(CN1CCN(S(=O)(=O)c2cc(Cl)ccc2Cl)CC1)c1ccc(O)c(O)c1,inactive
21,COc1ccccc1CCCNC(=O)C1CCC(=O)N(CCN2CCOCC2)C1 (centres undefined),inactive
22,COc1ccc(CCNCc2c(-c3ccccc3)n(C)c3ccccc23)cc1,inactive

row,Structure (SMILES),outcome
1,CCn1nnnc1SCC(=O)Nc1ccc(N(C)C)cc1,inactive
2,O=C(CN1CCCCCC1)Nc1ccc(Br)cc1[N+](=O)[O-],inactive
3,COCCNC(=O)c1ccc2nc(Cc3ccc(OC)c(OC)c3)oc2c1,inactive
4,CCOc1ccc(C(=O)CCN2CCOCC2)cc1,inactive
5,O=C(c1cc(COc2ccc(F)c(F)c2)on1)N1CCOCC1,inactive
6,Cc1cc(Br)ccc1NC(=S)NC1CCCC1,inactive
7,CC(C)c1ccc(NC2CCCN(C(=O)c3ccncc3)C2)cc1 (centres undefined),inactive
8,CC(=O)c1ccc(OC(=O)N2CCOCC2)cc1,inactive
9,CCC(=O)Nc1ccc2nn(-c3ccc(F)cc3)nc2c1,inactive
10,C=CCc1cccc(/C=N/NC(=O)COc2ccc(-n3cnnn3)cc2)c1O,inactive
11,O=C(Cc1cccs1)Nc1ccc([N+](=O)[O-])cc1,inactive
12,COc1ccc(N2CCN(C3CCCCC3NS(=O)(=O)c3ccccc3)CC2)cc1 (centres undefined),inactive
13,CN(C)CCCNC(=S)N1CCC(c2nc3ccccc3[nH]2)CC1,inactive
14,COc1ccc(OCc2cc(C(=O)NCC3(C)COC3)no2)c(Cl)c1,inactive
15,O=C(N/C(=C\c1ccc([N+](=O)[O-])cc1)C(=O)N1CCCCC1)c1ccco1,inactive
16,c1ccc(-c2ccc(OCCN3CCOCC3)cc2)cc1,inactive
17,COc1cc(C(=S)N2CCOCC2)cc(OC)c1OC(=O)c1ccc([N+](=O)[O-])cc1[N+](=O)[O-],inactive
18,Cc1ccc(-c2noc(C3CCCN(C(=O)c4cccc(Cl)c4)C3)n2)o1 (centres undefined),inactive
19,C/C(=N\NC(=O)c1ccoc1C)c1ccccc1O,inactive
20,Cc1ccc(CNC(=O)C(=O)c2cn(CC(=O)N3CCCC3)c3ccccc23)cc1,inactive
